Experimental findings from ChEMBL document CHEMBL1157539, “Thousands of chemical starting points for antimalarial lead identification” (Nature, 2010) are described below.

In general, Inhibition refers to how much of the control response was suppressed. Read a low Inhibition as little suppression.

The test system of this assay is Plasmodium falciparum. The assay can be described thus: GSK_TCMDC: Inhibition of Plasmodium falciparum 3D7 in whole red blood cells, using parasite LDH activity as an index of growth. Test compounds present at 2uM. The format is functional.
As to `CC(=O)Nc1ncc(C(=O)Nc2cccc(-c3ccc(-c4nc5ccccc5[nH]4)cc3)c2)s1`, the Inhibition was 100%.

The compound `CCOc1c(OC)ccc2c1CCN(CCN1CCC(CNC(=O)c3ccc(-c4ccc(C(F)(F)F)cc4)cc3)CC1)C2` displayed an Inhibition of 100%.

With `COc1ccc2nccc([C@@H](O)CN3CCC(NS(=O)(=O)c4cc5c(cc4Cl)SCC(=O)N5)CC3)c2c1.O=C(O)C(=O)O`, the Inhibition was determined as 88%.

Compound `O=C(COc1ccc(Cl)c(Cl)c1)NCCCCCN1CCCN(C(=O)Nc2ccc(Cl)c(Cl)c2)CC1.O=C(O)C(F)(F)F` showed an Inhibition of 93%.

`CCc1cc2c(O)c([N+](=O)[O-])c(=O)oc2cc1OCCCCCOc1cc2oc(=O)c([N+](=O)[O-])c(O)c2cc1CC`: the Inhibition stood at 99%.

As to `Cc1cc(N[C@@H](Cc2ccccc2)C(=O)NCCc2ccccc2)nc(NCCc2ccc(F)cc2)n1.O=C(O)C(F)(F)F`, the Inhibition came out at 99%.

For `Cc1nn(-c2ccc(Cl)cc2)c2[nH]c(CN3CCN(c4cccc(Cl)c4)CC3)cc(=O)c12`, the Inhibition is reported as 98%.

`C=C[C@]1(C)C[C@@H](OC(=O)CNC[C@@H](O)CN2C[C@H](c3ccnc4ccc(OC)nc34)OC2=O)[C@@]2(C)[C@@H]3C(=O)CC[C@@]3(CC[C@@H]2C)[C@@H](C)[C@@H]1O`: the Inhibition stood at 89%.

`Br.CC(CON1C(N)=NC(N)=NC1(C)C)c1ccc(Cl)cc1Cl` (stereo not given) had an Inhibition of 97%.

`CCN(CC)CCN(Cc1ccc(-c2ccc(C(F)(F)F)cc2)cc1)C(=O)Cn1c(CCc2cc(F)c(F)c(F)c2)nc(=O)c2ccccc21.O=C(O)C(O)C(O)C(=O)O` yielded an Inhibition of 100%.

`COc1ccccc1CNc1ccnc(N2CC(Oc3ccc(F)cc3)C2)n1` showed an Inhibition of 97%.

Regarding `C[C@@H](Oc1cc(-n2cnc3ccc(NC(=O)CCN4CCCCC4)cc32)sc1C(N)=O)c1ccccc1Cl`, the Inhibition is 100%.

As for `CS(=O)(=O)c1ccc(-c2cncc(Nc3cccc([N+](=O)[O-])c3)c2)cc1`, the Inhibition amounted to 97%.

As for `CC(C)(CNC(=O)C1CCN(CCOCc2ccccc2)CC1)c1nc(-c2ccc(Cl)c(O)c2)c(-c2ccncc2)[nH]1.Cl`, the Inhibition stood at 100%.

For `COc1cccc(-c2cc(C(F)(F)F)n3ncc(C(=O)Nc4cc(Cl)ccc4O)c3n2)c1`, the Inhibition was 99%.

`C=C1C[C@@H](n2cnc3c(NC(=O)c4ccccc4)ncnc32)[C@@H](F)[C@@H]1OC(c1ccccc1)(c1ccccc1)c1ccccc1` registered an Inhibition of 98%.

Turning to `CN1CCN(CCNc2c3ccccc3nc3c2ccc2ccccc23)CC1.Cl`, the Inhibition came out at 100%.

Consider `COc1ccc(CN2CCCN(Cc3ccc(C(=O)Nc4ccc(Cl)cc4)cc3)CC2)cc1.O=C(O)C(F)(F)F`, for which the Inhibition is 91%.

Turning to `COc1ccc2nccc([C@@H](O)CN3CCC(NC(=O)c4cc5c(Cl)cc(Cl)cc5[nH]4)CC3)c2c1`, the Inhibition is given as 100%.

As for `CN1CCC(NCc2cccc(-c3ccc(S(=O)(=O)NCCN4CCCC4)c(F)c3)c2)CC1.O=C(O)C(F)(F)F`, the Inhibition was determined as 91%.

On to `CN1CCCN(Cc2cccc(-c3ccc(NC(=O)c4cccc(C#N)c4)cc3)c2)CC1.O=C(O)C(F)(F)F`, for which the Inhibition is listed as 100%.

Take `Cc1ncccc1C(=O)Nc1ccc(-c2cccc(-c3nc4cccc(C)c4[nH]3)c2)cc1`: the Inhibition was 95%.

The compound `O=C(Nc1cccc(-c2ccc(-c3nc4cc(C(F)(F)F)ccc4[nH]3)cc2)c1)c1ccoc1` returned an Inhibition of 98%.

Consider `Cc1cc2c(cc1C(F)(F)F)N(C(=O)Nc1ccc(C(=O)NC3CCN(Cc4ccccc4)C3)cc1)CC2` (stereo not given), for which the Inhibition came to 100%.

`CCN(CC)CCNc1nc(C=Cc2ccc(Cl)cc2)nc2cc3ccccc3cc12` gave an Inhibition of 100%.

The compound `Cc1cccn2c(=O)c3cc(C(=O)NCCN4CCOCC4)c(=N)n(CCc4ccccc4)c3nc12` gave an Inhibition of 100%.

As to `Nc1nc(N)c2cc(S(=O)(=O)c3ccc4ccccc4c3)ccc2n1`, the Inhibition came to 95%.

Compound `N#Cc1cccc(CN2CCCN(c3ccc(NC(=O)c4cccs4)cc3)CC2)c1.O=C(O)C(F)(F)F` gave an Inhibition of 96%.

With `O=S(=O)(Nc1ccc(CCN2CCC(N3CCCCC3)CC2)cc1)c1ccc(Cl)cc1`, the Inhibition is reported as 100%.

For the compound `CCOc1ccccc1N1CCN(CCCNC(=O)/C(=C/C=C/c2cc3cc(Cl)c(Cl)cc3[nH]2)OC)CC1`, the Inhibition worked out at 98%.

The compound `O=C(Nc1ccc(CCNC2=NCCN2)cc1)Nc1ccc(CCNC2=NCCN2)cc1` displayed an Inhibition of 90%.

The compound `Clc1ccc(CNCC2CCN(CC3CCCCC3)CC2)cc1Cl` returned an Inhibition of 92%.

For `CCCN(CCC)CCOc1ccc(C(O)(C#CC(O)(c2ccc(OCCN(CCC)CCC)cc2)c2cccc(Cl)c2)c2cccc(Cl)c2)cc1` (stereo not given), the Inhibition is listed as 100%.

On to `N=C(N)NN=CC(=O)Nc1ccc(C(F)(F)F)cc1.O=S(=O)(O)O`, for which the Inhibition is reported as 100%.

On to `COc1ccc(N2CCc3c(-c4cccc5cnccc45)cc(C)nc32)c(C)c1`, for which the Inhibition was 96%.

`Nc1ccc(-c2nc3cc(Oc4ccc5[nH]c(-c6ccc(N)cc6)nc5c4)ccc3[nH]2)cc1` returned an Inhibition of 100%.

`O=C(O)C(F)(F)F.O=S(=O)(NCCN1CCCC1)c1ccc(-c2cccc(CNC3Cc4ccccc4C3)c2)s1` returned an Inhibition of 98%.

`c1ccc(COc2ccc(COc3ccc(Cn4ccnc4)cc3)cc2)cc1`: the Inhibition turned out to be 86%.

On to `CCOC(=O)c1ccc(-c2cnoc2-c2cc(CC)c(OC)cc2O)o1`, for which the Inhibition is reported as 100%.

Regarding `Cc1cccc2nc(-c3ccc(-c4cccc(NC(=O)NCc5ccc(F)cc5)c4)cc3)[nH]c12`, the Inhibition was found to be 100%.
